Hits are enriched below; roughly 5.5% of the tested compounds scored in any of these assays.
CtBP-E1A inh – inhibitors of CtBP/E1A interaction; activity change, % (concentration not given with the values); AlphaScreen GST-E1A/His-CtBP binding, 1536-well; stronger effect = lower value; hit rate 0.49% among 340,000; AID 651724; in the data active = activity change below about -65%; inconclusive = mostly about -30% to -63%; also: % is scaled to controls: 0 for no effect and ±100 for the full control effect
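Steps: dispense buffer (Tris pH 8.0, NaCl 300 mM, TCEP 1 mM, BSA, Tween 20); add 5X protein mix (GST-E1A, His-CtBP, 125 nM each); pin 23 nL compound; 2 h at 37 °C, dark; add 5X beads (50 ug/mL); 1 h; read.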
RORg inh – inhibitors of mouse ROR gamma transcriptional activity. hit rate 5.4% among 310,000. P51450. Drosophila S2 Gal4-RORgamma UAS-luciferase reporter, 20 h. Potency, µM (doses to about 53.6 µM), for inactives: at the top dose activity change, negative = inhibition, most hits filed as inhibitors; also: potency is read from the fitted curve at half-maximal effect; % is scaled to controls: 0 for no effect and ±100 for the full control effect; nearly all actives have a fitted effect of over 60% in size
Target sequence (P51450 whole entry, looked up, the tested form may be a part): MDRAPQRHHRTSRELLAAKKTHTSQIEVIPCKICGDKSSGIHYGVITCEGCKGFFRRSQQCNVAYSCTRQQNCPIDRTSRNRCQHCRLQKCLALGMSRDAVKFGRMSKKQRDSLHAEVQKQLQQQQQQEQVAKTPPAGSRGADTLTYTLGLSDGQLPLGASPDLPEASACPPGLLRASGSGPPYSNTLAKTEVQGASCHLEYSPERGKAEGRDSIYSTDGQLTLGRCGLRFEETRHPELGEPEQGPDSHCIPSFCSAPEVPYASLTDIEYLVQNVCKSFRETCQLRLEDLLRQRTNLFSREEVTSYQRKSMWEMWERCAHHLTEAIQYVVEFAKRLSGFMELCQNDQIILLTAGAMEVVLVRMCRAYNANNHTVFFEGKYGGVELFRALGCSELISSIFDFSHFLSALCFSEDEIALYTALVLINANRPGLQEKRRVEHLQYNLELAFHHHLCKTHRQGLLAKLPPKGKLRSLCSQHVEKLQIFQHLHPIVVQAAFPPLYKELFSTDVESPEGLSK
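Compounds are pin-transferred onto Drosophila Schneider cells expressing a copper-inducible Gal4–ROR gamma transactivation domain fusion. After 1 hr, copper sulfate is added to 700 uM final; luciferase is read 20 hr later.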
CBFb RUNX1 block – CBF-beta/RUNX1 interaction disruption. 230,000 tested, under 10 active. Potency, µM (top dose mostly 59.8 µM), without a hit: top-dose activity, negative = inhibition, most hits filed as inhibitors. AlphaScreen CBFb-His/RUNX1-biotin binding, biochemical. Q01196+Q13951; also: % of control where 0% means no effect
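CBF-beta (His) and RUNX1 (biotin), 30 nM each; 20 min preassociation; + compound, 15 min; + beads 50 ng each (Ni, streptavidin), 90 min; RT; AlphaScreen read.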
VP16 counter – inhibits Gal4-VP16 luciferase reporter, ROR gamma counter-screen; Potency, µM (highest dose often 53.6 µM), inactives show at the top dose activity, negative = inhibition, usual class: inhibitors; hit rate 3.5% among 310,000; Drosophila S2 Gal4-VP16 UAS-luciferase, luminescence, 20 h; AID 2546;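 also: Gal4-VP16 expression switched on by copper sulfate through the metallothionein promoter; potency is read from the fitted curve at half-maximal effect; % is scaled to controls: 0 for no effect and ±100 for the full control effect; nearly all actives have a fitted effect of over 50% in size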
Six1-Eya2 blk – Six1/Eya2 interaction inhibition. hit rate 0.56% among 360,000. activity change, % (test concentration not listed). Q15475+O00167. AlphaScreen GST-Six1/His-Eya2 binding, biochemical; stronger effect = lower value; in the data active = activity change below about -65%; inconclusive = mostly about -30% to -63%; also: % is scaled to controls: 0 for no effect and ±100 for the full control effect
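AlphaScreen with GST-Six1 and His-Eya2 (5X mix: 250 nM and 500 nM), glutathione donor and nickel acceptor beads; buffer 50 mM Tris pH 8.0, 300 mM NaCl, 1 mM TCEP; 1 h at 37 C in the dark.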
MBNL1-CUG inh – MBNL1-poly(CUG) RNA binding inhibition; AID 2675; hit rate 0.036% among 280,000; Potency, µM (titrated, usually from 57.5 µM), inactives show at the highest dose activity change, negative = inhibition, usual class: inhibitors; Q9NR56; TR-FRET MBNL1-His/biotin-(CUG)12 binding, 665/545 ratio; active = well fitted inhibition curve with a large enough effect in the signal ratio, with a control signal flat, not every such curve was filed as active; inconclusive = small, poorly fitted or top-dose-only effect, or effect the other way, or a change in a side signal; inactive = no such curve, though single readings can be large or run the other way; the % refers to the signal ratio; also: potency is read from the fitted curve at half-maximal effect; % is scaled to controls: 0 for no effect and ±100 for the full control effect
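Compounds (final 92 nM to 58 uM) are added to His-tagged MBNL1 and biotin-(CUG)12, then terbium anti-His antibody and streptavidin-XL665 (5 nM final). After 60 min at room temperature, the 665/545 nm ratio is read.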
Starred values were filed as active, the others as inactive; ? = inconclusive; . = not tested or not shown; ! = not confirmed by another sample; [ ] = another dose, or the depositor's remark. Unless noted, calls follow the shape of the dose curve; as a rule, active = well fitted curve in the direction sought with a large enough effect; inconclusive = small, poorly fitted or top-dose-only effect, or another doubt; inactive = no such curve, though single readings can be large; an effect the other way counts as inactive or inconclusive.

SMILES	CtBP-E1A inh	RORg inh	CBFb RUNX1 block	VP16 counter	Six1-Eya2 blk	MBNL1-CUG inh
Cc1ccccc1NC(=S)NC(NC(=O)COc1ccccc1)C(Cl)(Cl)Cl (stereo unspecified)	8.4	?	-6.5%	-15.4%	0.0	-8.4%
S=C1NC(c2ccccc2)=NCN1c1ccc(Cl)cc1	-3.8	11.2µM*	-0.8%	?	2.1	1.9%
CSc1nc(Sc2ccc(Cl)cc2)c2ccccc2n1	9.4	15.8µM*	8.0%	-10.7%	6.0	-4.4%
N#C/C(=C(/O)COC(=O)CCCNC(=O)c1ccc(Cl)cc1)c1nc2ccccc2[nH]1	-14.3	11.2µM*	-14.3%	?	-2.9	-6.6%
O=C(NC(=S)N1CCCC1)c1ccc(Cl)cc1	0.0	11.4%	.	14.3%	5.5	-7.9%
Cc1ccc2c(c1)sc(=NC(=O)c1cccs1)n2C	-17.5	8.91µM*	4.6%	7.94µM*	14.3	247.2%
CC(=C/c1ccccc1)/C=N/NC(=O)c1nnn(-c2nonc2N)c1CN1CCC(C)CC1	-1.2	?	.	-8.5%	-8.1	-2.0%
C/C(=N\NC(=O)c1ccccc1)c1cccc(Br)c1	5.3	-120.9%	4.5%	?	3.1	-3.2%
N#CC1=C(N)NC(=S)C(C(N)=O)C1c1ccc([N+](=O)[O-])cc1 (stereo unspecified)	0.5	?	?	12.6µM*	4.4	?
S=c1[nH]nc(-c2cc(-c3ccccc3)n[nH]2)n1/N=C/c1c(Cl)cccc1Cl	-9.0	?	-17.9%	-9.6%	-16.9	.
FC(F)(F)c1cccc(NCc2n[nH]c(=S)n2C2CCCCC2)c1	-8.5	4.47µM*	-5.3%	-22.7%	-6.6	-4.6%
Cc1nc2c(-c3ccccc3)cnn2c(N)c1-c1ccccc1	-1.3	0.794µM*	.	?	26.5	-1.2%
O=Cc1ccc(Cl)cc1	.	-5.0%	5.6%[21.7 µM]	4.7%	.	.
COc1ccc2nc(N=Nc3ccc(O)c4ccccc34)sc2c1	?	1.58µM*	?	5.01µM*	?	4.7%
Cc1cccc(CC(=O)N2CCOCC2)c1	.	-22.4%	.	-5.5%	9.0	-0.5%
CC(C)NC(=O)NC(=O)COC(=O)c1ccccc1O	3.8	-1.0%	1.7%	-4.9%	4.6	-3.5%
CC(=O)Nc1cccc(C(=O)NNC(=O)c2ccc(-n3cnnn3)cc2)c1	3.6	.	.	.	-5.1	.
Cc1ccc(-c2cc(-c3ccccc3)[nH]c(=S)c2C#N)cc1	4.6	?	5.4%	?	4.3	125.0%
C(=N\Nc1nc2ccccc2[nH]1)/c1ccccc1	-0.9	10µM*	-0.2%	?	-2.0	9.8%
O=C(CSc1ccccc1)N1CCN(c2ccc(F)cc2)CC1	-8.4	.	.	.	17.7	.
Cc1cc(C)c2c(n1)sc1c(O)cc(=O)[nH]c12	-15.0	-10.6%	-6.5%	-8.9%	-71.0*	9.6%
O=C(Nc1ccc(Br)cc1)c1cccc(S(=O)(=O)Nc2ccc(Br)cc2)c1	.	?	8.0%	7.94µM*	.	.
O=C(c1ccncc1)N1CCC2(CCN(Cc3nccs3)CC2)CC1	.	10.9%	.	10.1%	.	.
COC(=O)C1=C[C@@H](C(=O)OC)[C@@H]2C3=C(C(=O)[C@@]2(C)NC(=O)c2ccccc2)[C@H](C)[C@@H]2C(=O)N(Cc4ccccc4)C(=O)[C@@H]2[C@@H]3C1	.	5.8%	-11.7%	-7.7%	.	.
Cc1[nH]nc2c1C(C1CC=CCC1)C(C#N)=C(N)O2 (stereo unspecified)	-1.4	6.31µM*	-0.2%	11.2µM*	-3.9	-5.0%
SMILES	CtBP-E1A inh	RORg inh	CBFb RUNX1 block	VP16 counter	Six1-Eya2 blk	MBNL1-CUG inh
CCc1ccc(CN2CCCC(CNC(=O)c3cccc(OC)c3OC)C2)cc1 (stereo unspecified)	0.3	-1.9%	.	-3.6%	-1.5	-2.8%
O=S(=O)(Nc1cc(O)cc2cccnc12)c1ccc(Cl)s1	.	3.98µM*	?	?	.	.
O=C(CCSc1nc2ccccc2s1)N/N=C/c1c(O)ccc2ccccc12	2.4	1.41µM*	5.8%	1µM*	3.3	.
COC(=O)c1cc(NC(=O)c2c(-c3ccccc3)noc2C)ccc1N1CCOCC1	0.7	3.0%	.	-0.6%	0.4	5.8%
CCN(CC)c1ccc(/C=N/NC(=O)c2ccc(Br)o2)cc1	-6.5	?	-3.6%	?	-5.6	15.0%[11.5 µM]
CN(NC(=O)c1ccccc1)c1ncc(C(F)(F)F)cc1Cl	4.5	0.7%	0.1%	-23.0%	-0.3	-12.6%
CCOC(=O)c1c(S(=O)(=O)NCC(=O)Nc2ccc(F)cc2)c(C)n(C)c1C	-20.4	7.7%	.	-3.9%	-0.3	-4.4%
Cc1onc(-c2ccccc2Cl)c1C(=O)Nc1nnc(-c2ccc(Cl)cc2Cl)s1	8.8	14.1µM*	10.9%	?	2.0	12.9%
Cc1nc2ccc(Cl)cn2c1[N+](=O)[O-]	0.2	.	.	.	6.5	.
COc1ccc(-c2cc(C(=O)N3CCN(S(=O)(=O)c4ccccc4)CC3)[nH]n2)cc1	-1.2	?	.	0.4%	-5.1	-12.1%
CCC(C(=O)NC(C)c1ccccc1)C(=O)NC(C)c1ccccc1 (stereo unspecified)	7.0	-15.6%	.	1.6%	8.3	-7.9%
Cc1cc(Cl)ccc1N(CC(=O)NCc1ccc2c(c1)OCO2)S(C)(=O)=O	3.8	13.8%	-0.4%	2.8%	5.7	-7.4%
Cc1nc2cc(Nc3nnc(-c4ccccc4)c4ccccc34)ccc2n1C	-24.0	7.08µM*	-5.0%	6.31µM*	-26.6	?
NC(=O)N/N=C1\CCS(=O)(=O)c2ccc(F)cc21	-1.6	-17.5%	.	-1.0%	7.7	1.8%
CN(/N=C\c1ccc(O)c(O)c1)c1nc(-c2ccccc2)cc(-c2ccccc2)n1	-21.5	2.51µM*	3.7%	3.16µM*	-22.4	-8.1%
CC(=O)Nc1cccc(C(=O)/C=C/c2ccc(F)cc2)c1	4.0	12.6µM*	7.8%	?	-1.7	0.8%
c1ccc2[nH]c(CSc3ncnc4c3oc3ccccc34)nc2c1	36.8	?	4.7%	-15.5%	5.0	39.4%
C=CCNC(=S)Nc1sc2c(c1C#N)CCCC2	-9.1	11.2µM*	3.5%	1.9%	?	-0.4%
COc1ccc(C(=O)NC(=S)NC(C)(C)C)cc1Br	-16.0	2µM*	-12.4%	7.94µM*	-19.3	-5.5%
COc1ccc(CCN2CCC(Nc3nc4ccccc4n3Cc3ccc(F)cc3)CC2)cc1	-20.5	14.1µM*!	-11.7%	?	-20.1	-11.8%
CC(=O)c1c(O)cc(O)c(C(C)=O)c1O	5.7	?	2.4%	10µM*	5.3	-0.6%

Bioassay records as filed in PubChem.
